Assay outcomes: PubChem BioAssay, several laboratories
Platelet DG rel = modulates dense granule release in human platelets; human platelet-rich plasma, SFLLRN dense granule ATP release, luminescence; AID 1663; inhibition, %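 (compounds screened at 7.5 µM in platelet-rich plasma)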; 300,000 tested, 0.22% active;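 active = mean replicate score, as percent of positive control, at or above 50; inconclusive = mean below 50 but at least one replicate at or above 50; inactive = mean and every replicate below 50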
SENP8 block-1 = inhibitors of human SENP8 protease | AID 602440 | 360,000 tested, 0.64% active | recombinant SENP8, Nedd8 substrate fluorescence | Q96LD8 | inhibition, % at 20 µM; in the data active = inhibition mostly above about 40%, no sharp cut-off; inactive = mostly below about 27%
SENP7 inh = SENP7 protease inhibition. Q9BQF6. recombinant SENP7, Z-RLRGG-aminoluciferin luminescence, 40 min. inhibition, % at 5 µM. 330,000 tested, 1.5% active. AID 434973;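 active = inhibition above about 50% at the single test dose, limit read from the data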
SENP6 block = inhibitors of human SENP6 protease; 330,000 tested, 1.8% active; inhibition, % at 10 µM; Q9GZR1; Recombinant SENP6 catalytic domain, aminoluciferin luminescence;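 active = inhibition above about 50% at the single tested dose, limit read from the data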
Target sequence (Q9GZR1 628-1112 limits assumed): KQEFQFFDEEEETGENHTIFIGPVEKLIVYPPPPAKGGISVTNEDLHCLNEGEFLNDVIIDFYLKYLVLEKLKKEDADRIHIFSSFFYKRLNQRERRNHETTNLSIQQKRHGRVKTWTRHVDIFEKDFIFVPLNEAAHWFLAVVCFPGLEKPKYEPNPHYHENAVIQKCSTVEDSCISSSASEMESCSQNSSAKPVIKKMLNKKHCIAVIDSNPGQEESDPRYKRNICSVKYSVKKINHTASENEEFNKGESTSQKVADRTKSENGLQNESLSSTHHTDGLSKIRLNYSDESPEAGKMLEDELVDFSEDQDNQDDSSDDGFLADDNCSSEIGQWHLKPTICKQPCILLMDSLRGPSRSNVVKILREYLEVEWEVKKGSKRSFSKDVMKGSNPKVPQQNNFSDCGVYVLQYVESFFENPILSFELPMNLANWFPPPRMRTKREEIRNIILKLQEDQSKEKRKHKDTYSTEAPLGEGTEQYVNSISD
SENP8 block-2 = inhibitors of human SENP8 protease | purified SENP8, Z-RLRGG-aminoluciferin cleavage, luminescence | Q96LD8 | inhibition, % at 10 µM | AID 2540 | 330,000 tested, 1.2% active; in the data active = inhibition above about 50%
SENP8 confirm = human SENP8 inhibition, confirmed; shares compounds with SENP7 inh; Recombinant SENP8, Z-RLRGG-aminoluciferin luminescence, 60 min; inhibition, % at 12.5 µM; 6,200 tested, 40% active; AID 488912;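 active = mean inhibition across replicates above about 50%, limit read from the data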
SENP6 conf = human SENP6 inhibition, confirmed. 6,200 tested, 58% active. recombinant SENP6, Z-RLRGG-aminoluciferin luminescence. inhibition, % at 12.5 µM. AID 488915. shares compounds with SENP7 inh
SENP7 confirm = confirmation of human SENP7 protease inhibitors; 6,200 tested, 69% active; AID 488917; inhibition, % at 12.5 µM; recombinant SENP7, Z-RLRGG-aminoluciferin luminescence, 40 min; shares compounds with SENP7 inh
Casp3 select = inhibits human caspase-3 in SENP selectivity test; purified caspase-3, Z-DEVD-aminoluciferin luminescence, 60 min; 6,200 tested, 60% active; inhibition, % at 12.5 µM; shares compounds with SENP7 inh;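 active = mean inhibition above about 50%, limit read from the data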
Luc interf = interferes with luciferase luminescence in SENP counter-screen; shares compounds with SENP7 inh; Pre-incubated SENP8/Z-RLRGG-aminoluciferin, luciferase luminescence interference; inhibition, % at 12.5 µM; 6,200 tested, 39% active; AID 488919;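 active = mean inhibition above about 50% when retested at one dose, limit read from the data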
Numbers stand for hits; - = inactive; ? = inconclusive; . = no result given. Most compounds without a hit are left out; they make up all but 2.4% or so of the library.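 Rule for the calls, unless noted: active = mean inhibition above about 50% in the one-dose retest (limit read from the data); inactive = the rest.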

SMILES	Platelet DG rel	SENP8 block-1	SENP7 inh	SENP6 block	SENP8 block-2	SENP8 confirm	SENP6 conf	SENP7 confirm	Casp3 select	Luc interf
COc1ccc(NC(=O)c2sc(NC(=O)COc3ccccc3)nc2C)cc1	-	-	-	68	59	-	54	96	82	-
O=C1C(C=NCCN2CCOCC2)=C(O)c2ccccc21	-	-	-	-	-	.	.	.	.	.
N#Cc1ccccc1NC(=O)COC(=O)COc1ccccc1[N+](=O)[O-]	-	-	-	-	-	.	.	.	.	.
Cc1[nH]c(=O)c(Cc2ccccc2)c(O)c1C#N	-	-	-	-	-	.	.	.	.	.
Cc1ccc(C)c(NC(=O)CN(C)C(=O)c2nn(C)c(=O)c3ccccc23)c1	-	-	-	-	-	.	.	.	.	.
Cc1ccc(C(=O)Nc2nnc(-c3ccco3)o2)cc1	-	-	-	-	-	.	.	.	.	.
O=C(/C=C/Nc1ccc(Nc2ccccc2)cc1)c1cccs1	-	-	.	.	.	.	.	.	.	.
CN1CCN(c2ccc(NC(=O)c3cccc(OCc4ccccc4)c3)cc2)CC1	-	-	-	59	-	-	-	-	-	-
Cn1ccsc1=NC(=O)c1ccc(Cl)cc1	-	-	-	-	-	.	.	.	.	.
CCOC(=O)c1cc(=O)n2c(nc3ccccc32)[nH]1	-	-	78.9	83.5	76.3	82.3	82.7	96.5	94.0	56.4
COc1ccc(C2=NCCn3nc4cc([N+](=O)[O-])ccc4c32)cc1	-	-	-	-	-	.	.	.	.	.
COc1ncccc1-c1nnn(-c2ccccc2Br)n1	-	-	-	-	-	.	.	.	.	.
CCCC[n+]1ccn(C2=C([O-])c3ccccc3C(=O)/C2=N\S(=O)(=O)c2ccc(Cl)cc2)c1	-	48	-	57	-	-	50	-	-	-
CC(C)c1ccc2oc(-c3cc(N)ccc3O)nc2c1	-	-	86.1	94.1	90.7	-	91.4	93.9	69.7	-
O=C(Nc1nc2c(F)cc(F)cc2s1)c1ccccn1	-	-	93	70	64	61	69	-	79	-
Cc1cc2nc(-c3ccc[nH]c3=O)[nH]c2cc1C	52	-	97	95	92	96	97	102	98	82
COc1ccccc1C(CNC(=O)c1ccc(C)c(S(=O)(=O)N2CCCCC2)c1)N1CCCC1 (stereo not given)	.	-	-	-	-	.	.	.	.	.
O=C(Cn1cc(SCc2ccc(F)cc2)c2ccccc21)N1CCOCC1	-	-	-	57.9	-	50.4	-	79.1	-	-
O=C(O)CC1(CC(=O)Nc2ccc3c(c2)OCCCO3)CCCCC1	-	-	-	-	-	.	.	.	.	.
O=C(COc1coc(CN2CCc3ccccc3C2)cc1=O)Nc1ccccc1F	-	-	-	-	-	.	.	.	.	.
Clc1ccc(Cn2ncc3c(N4CCCCC4)ncnc32)cc1	-	-	-	-	-	.	.	.	.	.
Cc1ccc(-c2nc3ccccc3nc2NN)cc1	-	-	79	91	85	-	67	92	74	-
Nc1ccccc1N=Nc1ccccc1N	-	-	85	86	77	85	83	96	73	64
c1ccc(NC2=Nc3ccccc3CS2)cc1	-	-	78	82	51	-	63	90	69	-
COC(=O)c1sccc1NC(=O)c1ccc(C(C)C)cc1	-	-	-	-	-	.	.	.	.	.
SMILES	Platelet DG rel	SENP8 block-1	SENP7 inh	SENP6 block	SENP8 block-2	SENP8 confirm	SENP6 conf	SENP7 confirm	Casp3 select	Luc interf
Fc1ccc(-n2nnc(-c3ccccc3Cl)n2)cc1	-	-	-	-	-	.	.	.	.	.
COc1ccc(-c2cccc(NC(=O)c3ccco3)c2)nn1	-	-	-	-	-	.	.	.	.	.
Cc1[nH]n(C(N)=S)c(=O)c1N=Nc1cccc(C(F)(F)F)c1	-	-	-	79	81	-	-	-	-	-
CCOc1cccc(C(=O)Nc2ccc3c(c2)OCCO3)c1	-	-	65	69	-	66	63	89	77	69
O=C(Nc1ccc2c(c1)N(S(=O)(=O)c1cccs1)CCC2)c1c(F)cccc1Cl	-	-	-	-	-	.	.	.	.	.
CC1CC(C)CN(c2cc(N(C)CCO)c([N+](=O)[O-])c3nonc23)C1 (stereo not given)	-	-	-	-	-	.	.	.	.	.
Cc1ccc(NC(=O)COC(=O)c2ccc3c(c2)OCCO3)cc1	.	-	-	-	-	.	.	.	.	.
COc1ccc([C@H]2C[C@@H](O)C[C@@H](CCn3cc(-c4ccccc4)nn3)O2)cc1	.	-	.	.	.	.	.	.	.	.
CCOc1ccc(/C=C/[N+](=O)[O-])c2ccccc12	-	-	-	67	-	-	-	-	-	-
O=C(N/N=C/c1ccc([N+](=O)[O-])cc1)c1[nH]ncc1Br	-	-	85	86	72	-	-	-	88	-
CCc1nnc2c3cnn(-c4ccccc4)c3ncn12	-	-	-	-	-	.	.	.	.	.
O=C(Nc1nc2ccc(S(=O)(=O)N3CCCC3)cc2s1)c1ccccn1	-	-	-	-	-	.	.	.	.	.
CCCC(=O)Nc1ccc(C(=O)Nc2cccc(OC)c2)cc1	-	-	-	-	-	.	.	.	.	.
O=C(Nc1ccc(Cl)cc1Cl)C1=Cc2ccccc2OC1	-	-	50.9	-	-	-	-	-	-	-
CC(C)OCCCNC1=C(Cl)C(=O)c2ccccc2C1=O	-	68	-	62	-	-	51	-	-	-
Clc1cc(Cl)c2nc(N3CCOCC3)sc2c1	-	-	-	-	-	.	.	.	.	.
COc1ccc(N(CC(=O)NCc2ccc3c(c2)OCO3)S(C)(=O)=O)cc1OC	-	-	94	-	-	-	-	-	-	-
COc1ccc(C(=O)Nc2nc3ccccc3s2)c(OC)c1	83	-	101	97	98	88	100	103	98	-
Cc1ccnc(NC(=O)/C=C/c2cccs2)c1	-	-	67.2	86.0	57.0	71.4	70.6	90.8	82.8	-
Cn1c(O)c(N=Nc2ccccc2)c2ccccc21	-	-	-	-	-	.	.	.	.	.
c1ccc(Nc2nc(-c3cccnc3)cs2)nc1	-	-	81.3	88.0	54.5	-	-	87.5	78.7	-
COc1ccc(C(=O)Oc2ccc[nH]c2=O)cc1	-	-	-	-	-	.	.	.	.	.
CCOC(=O)c1c(C)oc2c1c(C=NCCC(=O)O)c(O)c1ccccc12	-	-	-	77	66	-	-	-	-	-
O=C(/C=C/c1cccc(Br)c1)c1ccc2c(c1)OCO2	-	-	-	76	-	-	-	-	-	-
